From PubChem
MITF inh: MITF inhibitors, primary screen, biochemical, AlphaScreen, human. Microphthalmia-associated transcription factor (Homo sapiens), O75030. hit rate 0.91% among 650,000. AlphaScreen MITF homodimerization, bead proximity signal. inhibition, % at 2.6 µM; in the data active means inhibition above about 50%
FBW7 activator: FBW7 E3 ligase activators, primary screen, biochemical, AlphaScreen, human | hit rate 0.13% among 650,000 | F-box/WD repeat-containing protein 7 (Homo sapiens), Q969H0 | AlphaScreen FBW7–phospho-cyclin E peptide binding, activator screen | normalized activity (activation), % at 26.1 µM; in the data active means normalized activity above about 1.9%;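 further: purified mutant Fbw7 with reduced substrate affinity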
TEAD-YAP inh: TEAD-YAP interaction inhibition, primary screen, TEAD-YAP interaction inhibitor project, luminescence, HEK-TIYL cells; TEAD-Gal4/YAP UAS-luciferase luminescence; inhibition, % at 9.12 µM; hit rate 1.4% among 640,000; AID 1259422, 2018; in the data active means inhibition above about 32%
GPR151 ag: activators of human GPR151, primary screen, cell-based, PathHunter beta-arrestin, luminescence | G-protein coupled receptor 151 (Homo sapiens), Q8TDV0 | PathHunter beta-arrestin GPR151 cells | activation, % at 11.2 µM | hit rate 1% among 650,000 | AID 1508602, 2020; in the data active means activation above about 4.9%
GPR151 confirm: GPR151 activators, triplicate retest, confirmation, cell-based, PathHunter beta-arrestin, luminescence. 6,700 tested, under 10 active. shares compounds with GPR151 ag. GPR151 PathHunter beta-arrestin cells, 90 min; % of EA-reagent control over plate median. activation, % at 11.2 µM;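 active means mean percent activation across replicates above the confirmation screen cutoff of 4.91%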
GPR119 counter: GPR119 activators in beta-arrestin cells, counter-screen for GPR151 activator project, cell-based, PathHunter beta-arrestin, luminescence, triplicate. shares compounds with GPR151 ag. 90 min; 0 = compound-well median, 100 = enzyme-acceptor control. activation, % at 11.2 µM. hit rate 0.3% among 6,700. AID 1508611, 2020;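 active means mean percent activation in the counterscreen above 29.09%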;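 further: counterscreen on off-target GPR119 to flag nonselective hits from the GPR151 activator screen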
Target sequence (Q8TDV5 whole entry, looked up): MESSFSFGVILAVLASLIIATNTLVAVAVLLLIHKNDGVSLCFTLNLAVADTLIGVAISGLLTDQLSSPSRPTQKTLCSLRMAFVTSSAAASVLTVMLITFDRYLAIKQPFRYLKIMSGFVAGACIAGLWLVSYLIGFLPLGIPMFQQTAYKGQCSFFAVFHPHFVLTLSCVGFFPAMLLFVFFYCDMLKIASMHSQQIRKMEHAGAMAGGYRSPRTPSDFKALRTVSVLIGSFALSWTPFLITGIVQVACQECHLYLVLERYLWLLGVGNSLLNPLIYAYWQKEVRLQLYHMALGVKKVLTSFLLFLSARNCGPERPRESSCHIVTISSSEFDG
Of the large screens only hits and unclear results are named; the others gave an inactive call (follow-up assays come after a bar, where shown); ! = repeats disagree. This is a sample that favours compounds with a hit; in the whole collection about 3.4% have one here.

COC(=O)c1c(NC(=O)CSc2nnc(C)s2)sc(C(C)=O)c1C	GPR151 ag 7.4 | GPR151 confirm inactive | GPR119 counter inactive
COc1cc(C2NC(=O)NC(C)=C2C(C)=O)cc([N+](=O)[O-])c1O (centres undefined)	GPR151 ag 7.8 | GPR151 confirm inactive | GPR119 counter inactive
CC(C)C[C@H](O)C(=O)N1CCN(c2ccc3[nH]ncc3c2)CC1	GPR151 ag 5.0 | GPR151 confirm inactive | GPR119 counter inactive
Clc1ccccc1/C=N/Nc1nncc(-c2ccccc2)n1	GPR151 ag 6.2 | GPR151 confirm inactive | GPR119 counter inactive
O=C(N/N=C/c1ccccc1Br)c1cccc2cc[nH]c12	none
COc1cc(NC(=O)C2CCN(c3ccc(Nc4cc(OC)c(OC)c(OC)c4)nn3)CC2)cc(OC)c1OC	GPR151 ag 7.8 | GPR151 confirm inactive | GPR119 counter inactive
Cn1c2c(c(=O)n(C)c1=O)C(C(F)(F)F)(C(F)(F)F)N=C(c1ccccc1)N2	none
Cc1ccc(Cl)cc1NC(=O)c1c(-c2c(Cl)cccc2Cl)noc1C	GPR151 ag 6.0 | GPR151 confirm inactive | GPR119 counter inactive
Cc1cccc(N2CCC(N=CN3CCOCC3)=N2)c1	none
O=C(CCCc1ccccc1)Nc1ccc(O)cc1C(=O)O	none
O=C(c1ccccc1Br)N1CCC(Cc2ccccc2)CC1	none
CCOC(=O)C1=C(C)NC2=C(C(=O)C(C(=O)OCC)C(c3ccc(OC)cc3)C2)C1c1ccc(OC)c(OC)c1 (centres undefined)	none
COc1ccc(C(O)C(C)c2nc3ccccc3n2C)cc1 (centres undefined)	GPR151 ag 6.3 | GPR151 confirm inactive | GPR119 counter inactive
CCOC(=O)CSc1nnc(NC(=O)COc2ccc(Cl)cc2)s1	none
COc1ccc(CCNc2cc(N3CCN(S(=O)(=O)c4ccc(OC)c(OC)c4)CC3)ccc2[N+](=O)[O-])cc1OC	none
CN1C(=O)/C(=C2\SC(N3CCOCC3)=NC2=O)c2ccccc21	none
Cc1cc(Br)ccc1NC(=O)c1ccc(C#N)cc1F	GPR151 ag 13 | GPR151 confirm inactive | GPR119 counter inactive
CC(C)(C)c1ccc(/C=N/Nc2ccc(S(N)(=O)=O)cc2[N+](=O)[O-])cc1	GPR151 ag 5.0 | GPR151 confirm inactive | GPR119 counter inactive
Cc1c(C(=O)Nc2cccc(NC(=O)c3cccs3)c2)cccc1[N+](=O)[O-]	GPR151 ag 5.5 | GPR151 confirm inactive | GPR119 counter inactive
Cc1cc(I)ccc1NCC(=O)N/N=C/C=C/c1ccccc1	none
CCn1nc([N+](=O)[O-])c2c(-c3nc4ccccc4o3)c(N)n(CCc3ccccc3)c2c1=O	none
O=C(NC1CCCCC1O)c1ccccc1C(F)(F)F (centres undefined)	GPR151 ag 9.2 | GPR151 confirm inactive | GPR119 counter inactive
CC(=O)Nc1ccc(NC(=O)c2cccc(-c3ccc(C(N)=O)cc3)n2)cc1	GPR151 ag 13 | GPR151 confirm inactive | GPR119 counter inactive
CN(c1ccc(C(=O)Nc2ccc(F)c(Cl)c2)cc1)S(=O)(=O)c1ccccc1	GPR151 ag 5.4 | GPR151 confirm inactive | GPR119 counter inactive
CN1CCN(CCCCOc2cccc([N+](=O)[O-])c2)CC1	GPR151 ag 5.6 | GPR151 confirm inactive | GPR119 counter inactive
Cc1cc(S(=O)(=O)NC2CCCCC2)ccc1OCC(=O)Nc1ccccc1F	GPR151 ag 5.0 | GPR151 confirm inactive | GPR119 counter inactive
CC1C(=O)N2CCCc3cc(S(=O)(=O)Nc4cc(Cl)cc(Cl)c4)cc1c32 (centres undefined)	none
COc1ccc(-c2cc(-c3ccccc3)c(C#N)c(S(=O)Cc3ccccc3)n2)cc1 (centres undefined)	none
COc1cccc(C(=O)Nc2cc(C(C)(C)C)ccc2C(C)=O)c1	GPR151 ag 5.2 | GPR151 confirm inactive | GPR119 counter inactive
